Consider 20 compounds from PubChem BioAssay (EPA / NIEHS).

The subject of assay [1] is rat Monoamine Oxidase, MAO-A, Peripheral (MAOAP), gene 29253. Put plainly: NVS_ENZ_rMAOAP: NovaScreen (NVS) Enzymatic Assay for rat Monoamine Oxidase, MAO-A, Peripheral (MAOAP) (AID 2283237). In a few lines: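 Scintillation counting tracked MAO-A activity in a cell-free rat liver mitochondrial membrane prep, read 1.17 hours after compound addition. Single-point duplicate testing at 25 uM preceded concentration-response follow-up; activity was fitted relative to DMSO.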

The target in assay [2] is rat Monoamine Oxidase, MAO-B, Central (MAOBC), Maob (gene 25750) (UniProt P19643). Put plainly: NVS_ENZ_rMAOBC: NovaScreen (NVS) Enzymatic Assay for rat Monoamine Oxidase, MAO-B, Central (MAOBC) (AID 2283238). In a few lines:
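Cell-free radiometric assay, rat brain lysate. Read-out: scintillation counts, 1.17 h post-dosing. Screen 25 uM in duplicate; actives (e.g. ≥30% inhibition) then singleton concentration-response, max 50 uM. Activity loss fitted relative to DMSO.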

For assay [3], the target named is sheep Cyclooxygenase-1 (Cox1), PTGS1 (gene 443551) (UniProt P05979). The experiment in a line: NVS_ENZ_oCOX1: NovaScreen (NVS) Enzymatic Assay for sheep Cyclooxygenase-1 (Cox1) (AID 2283239).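 Also: actives reduce cyclooxygenase activity so potencies are for inhibitors.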 The procedure, abridged: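 Native ovine seminal vesicle protein serves as enzyme source in this biochemical assay. Colorimetric signal is recorded 0.66 h after chemical addition, and decreases versus the DMSO control define activity.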

For assay [4], the system named is rat Monoamine Oxidase, MAO-A, Central (MAOAC), gene 29253. The experiment in a line: NVS_ENZ_rMAOAC: NovaScreen (NVS) Enzymatic Assay for rat Monoamine Oxidase, MAO-A, Central (MAOAC) (AID 2283243).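 Also: potency refers to inhibition seen as signal drop below DMSO baseline.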 The procedure, abridged: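 Scintillation read-out of MAO-A activity in rat brain lysate, 1.5 h post-dosing. Primary single-concentration screen: 25 uM, duplicate; actives re-tested in concentration series. DMSO = negative control/baseline.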

Assay [5] has as its target rabbit Imidazoline 2 Central (I2C), CKB (gene 100009085) (UniProt P00567). The experiment in a line: NVS_ENZ_rabI2C: NovaScreen (NVS) Enzymatic Assay for rabbit Imidazoline 2 Central (I2C) (AID 2283228). In a few lines: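 Rabbit brain membranes, cell-free; readout by filter-based scintillation counting 1.5 hours after dosing, loss of signal vs DMSO. Initial duplicate test at 25 uM, then concentration-response with 50 uM top concentration.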

In assay [6] the target is rat Constitutive Nitric Oxide Synthase (CNOS), Nos1 (gene 24598) (UniProt P29476). The experiment in a line: NVS_ENZ_rCNOS: NovaScreen (NVS) Enzymatic Assay for rat Constitutive Nitric Oxide Synthase (CNOS) (AID 2283236). The procedure, abridged: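 Single 25 uM duplicate screen, then concentration series to 50 uM for chemicals meeting threshold. Rat brain membrane-derived CNOS activity detected radiometrically by filtration and scintillation counting, 1 h after compound addition; DMSO as baseline.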

Assay [7] has as its system bovine Angiotensin II Receptor Type 2 (AT2), gene 407157. Put plainly: NVS_GPCR_bAT2: NovaScreen (NVS) G Protein-Coupled Receptor Assay for bovine Angiotensin II Receptor Type 2 (AT2) (AID 2283240). In a few lines:
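Radioligand displacement on bovine cerebellar membranes, 1 hour incubation, filter-based scintillation counting; loss of signal vs DMSO. Duplicate single-point screen at 25 uM, then concentration-response to 50 uM maximum.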

Assay [8] concerns the target rat Acetylcholinesterase (AChE), Ache (gene 83817) (UniProt P37136). The experiment in a line: NVS_ENZ_rAChE: NovaScreen (NVS) Enzymatic Assay for rat Acetylcholinesterase (AChE) (AID 2283233). The procedure, abridged:
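Compounds first screened at 25 uM in duplicate, then those passing threshold tested in concentration series up to 50 uM, against AChE from rat brain membranes. Enzyme activity read by absorbance at 0.33 h; inhibition scored versus DMSO.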

Assay [9] addresses human Tyrosine Protein Kinase Receptor Tie-2 (Tie2), TEK (gene 7010) (UniProt Q02763). Put plainly: NVS_ENZ_hTie2: NovaScreen (NVS) Enzymatic Assay for human Tyrosine Protein Kinase Receptor Tie-2 (Tie2) (AID 2283225). The procedure, abridged: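 Substrate and product were separated by mobility shift and detected by fluorescence after a 1-hour reaction with recombinant Tie2. Chemicals passing a 25 uM single-point screen were titrated to a maximum of 50 uM. Results were normalized to DMSO baseline.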

The target in assay [10] is human Vascular Endothelial Growth Factor Receptor 2 (VEGFR2), KDR (gene 3791) (UniProt P35968). Put plainly: NVS_ENZ_hVEGFR2: NovaScreen (NVS) Enzymatic Assay for human Vascular Endothelial Growth Factor Receptor 2 (VEGFR2) (AID 2283230). In a few lines: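 Cell-free recombinant VEGFR2 kinase, fluorescent substrate with electrophoretic mobility-shift separation; read 1 h after dosing. Screened at 25 uM in duplicate, hits to concentration-response up to 50 uM; loss-of-signal versus DMSO.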

Assay [11] deals with guinea pig Leukotriene B4 Receptor (LTB4), gene 100379538. The experiment in a line: NVS_GPCR_gLTB4: NovaScreen (NVS) G Protein-Coupled Receptor Assay for guinea pig Leukotriene B4 Receptor (LTB4) (AID 2283247). The procedure, abridged: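 Membranes from guinea pig spleen incubated 2 h with radioligand and compound; bound counts measured by filtration and scintillation. Screened first at 25 uM in duplicate, then actives titrated to a 50 uM top concentration relative to DMSO.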

Assay [12] has as its target human Serotonin, 5-Hydroxytryptamine Receptor 6 (5HT6), HTR6 (gene 3362) (UniProt P50406). Put plainly: NVS_GPCR_h5HT6: NovaScreen (NVS) G Protein-Coupled Receptor Assay for human Serotonin, 5-Hydroxytryptamine Receptor 6 (5HT6) (AID 2283253). The procedure, abridged: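 Filter scintillation counting of radioligand displacement from HEK293-expressed 5HT6, 1 hour post-dose, with loss of signal relative to DMSO. Single 25 uM duplicates first, with concentration series for confirmation.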

Assay [13] addresses human Serotonin, 5-Hydroxytryptamine Receptor 5A (5HT5A), HTR5A (gene 3361) (UniProt P47898). The experiment in a line: NVS_GPCR_h5HT5A: NovaScreen (NVS) G Protein-Coupled Receptor Assay for human Serotonin, 5-Hydroxytryptamine Receptor 5A (5HT5A) (AID 2283251). The procedure, abridged: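 Membranes from HEK293 cells, radioligand binding read by filtration and scintillation after 1 h. Single-concentration duplicate testing at 25 uM, then concentration-response for actives; positive-direction fitting relative to DMSO.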

Assay [14] concerns the target sheep Cyclooxygenase-2 (Cox2), PTGS2 (gene 443460) (UniProt P79208). Put plainly: NVS_ENZ_oCOX2: NovaScreen (NVS) Enzymatic Assay for sheep Cyclooxygenase-2 (Cox2) (AID 2283231). In a few lines: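 Enzyme extracted from ovine placenta tested cell-free; activity read colorimetrically by absorbance 0.66 hour after dosing. Primary screen in duplicate at 25 uM; hits rerun as concentration series to 50 uM, loss of signal versus DMSO baseline.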

Assay [15] has as its target rat Catechol-O-Methyl Transferase (COMT), Comt (gene 24267) (UniProt P22734). Put plainly: NVS_ENZ_rCOMT: NovaScreen (NVS) Enzymatic Assay for rat Catechol-O-Methyl Transferase (COMT) (AID 2283235). The procedure, abridged: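 Rat dorsal striatum extract served as COMT source; product quantified by HPLC/spectrophotometry, read at 0 h after dosing. Primary single-concentration screen at 25 uM, followed by concentration series to a 50 uM maximum.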

Assay [16] has as its target rat Monoamine Oxidase, MAO-B, Peripheral (MAOBP), Maob (gene 25750) (UniProt P19643). Put plainly: NVS_ENZ_rMAOBP: NovaScreen (NVS) Enzymatic Assay for rat Monoamine Oxidase, MAO-B, Peripheral (MAOBP) (AID 2283242).

Molecules are shown by their SMILES. Records with an inconclusive call do not appear. Calls of active or inactive are those of the source. The calls were made as follows: active = hit-call score of the fitted dose curve at least 0.9, where 1 is the maximum; inconclusive = response in the unintended direction; inactive = score below 0.9.

sheep Cyclooxygenase-1 (Cox1), PTGS1 (gene 443551), sequence (P05979 whole entry, looked up): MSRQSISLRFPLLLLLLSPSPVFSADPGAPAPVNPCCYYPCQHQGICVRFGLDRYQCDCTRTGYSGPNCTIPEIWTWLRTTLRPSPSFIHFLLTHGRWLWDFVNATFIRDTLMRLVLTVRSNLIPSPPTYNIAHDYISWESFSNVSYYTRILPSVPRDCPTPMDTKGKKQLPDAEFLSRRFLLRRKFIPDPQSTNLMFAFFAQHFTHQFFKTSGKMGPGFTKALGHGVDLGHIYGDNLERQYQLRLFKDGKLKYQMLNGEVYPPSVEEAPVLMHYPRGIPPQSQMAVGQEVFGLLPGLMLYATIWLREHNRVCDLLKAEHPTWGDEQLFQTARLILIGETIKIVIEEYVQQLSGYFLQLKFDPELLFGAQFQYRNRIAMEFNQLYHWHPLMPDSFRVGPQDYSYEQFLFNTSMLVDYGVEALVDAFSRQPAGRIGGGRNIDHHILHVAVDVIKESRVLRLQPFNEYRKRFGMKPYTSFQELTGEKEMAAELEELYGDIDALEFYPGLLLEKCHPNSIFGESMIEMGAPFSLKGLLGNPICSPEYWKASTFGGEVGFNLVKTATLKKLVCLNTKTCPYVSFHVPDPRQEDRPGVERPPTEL
rat Constitutive Nitric Oxide Synthase (CNOS), Nos1 (gene 24598), sequence (P29476 whole entry, looked up): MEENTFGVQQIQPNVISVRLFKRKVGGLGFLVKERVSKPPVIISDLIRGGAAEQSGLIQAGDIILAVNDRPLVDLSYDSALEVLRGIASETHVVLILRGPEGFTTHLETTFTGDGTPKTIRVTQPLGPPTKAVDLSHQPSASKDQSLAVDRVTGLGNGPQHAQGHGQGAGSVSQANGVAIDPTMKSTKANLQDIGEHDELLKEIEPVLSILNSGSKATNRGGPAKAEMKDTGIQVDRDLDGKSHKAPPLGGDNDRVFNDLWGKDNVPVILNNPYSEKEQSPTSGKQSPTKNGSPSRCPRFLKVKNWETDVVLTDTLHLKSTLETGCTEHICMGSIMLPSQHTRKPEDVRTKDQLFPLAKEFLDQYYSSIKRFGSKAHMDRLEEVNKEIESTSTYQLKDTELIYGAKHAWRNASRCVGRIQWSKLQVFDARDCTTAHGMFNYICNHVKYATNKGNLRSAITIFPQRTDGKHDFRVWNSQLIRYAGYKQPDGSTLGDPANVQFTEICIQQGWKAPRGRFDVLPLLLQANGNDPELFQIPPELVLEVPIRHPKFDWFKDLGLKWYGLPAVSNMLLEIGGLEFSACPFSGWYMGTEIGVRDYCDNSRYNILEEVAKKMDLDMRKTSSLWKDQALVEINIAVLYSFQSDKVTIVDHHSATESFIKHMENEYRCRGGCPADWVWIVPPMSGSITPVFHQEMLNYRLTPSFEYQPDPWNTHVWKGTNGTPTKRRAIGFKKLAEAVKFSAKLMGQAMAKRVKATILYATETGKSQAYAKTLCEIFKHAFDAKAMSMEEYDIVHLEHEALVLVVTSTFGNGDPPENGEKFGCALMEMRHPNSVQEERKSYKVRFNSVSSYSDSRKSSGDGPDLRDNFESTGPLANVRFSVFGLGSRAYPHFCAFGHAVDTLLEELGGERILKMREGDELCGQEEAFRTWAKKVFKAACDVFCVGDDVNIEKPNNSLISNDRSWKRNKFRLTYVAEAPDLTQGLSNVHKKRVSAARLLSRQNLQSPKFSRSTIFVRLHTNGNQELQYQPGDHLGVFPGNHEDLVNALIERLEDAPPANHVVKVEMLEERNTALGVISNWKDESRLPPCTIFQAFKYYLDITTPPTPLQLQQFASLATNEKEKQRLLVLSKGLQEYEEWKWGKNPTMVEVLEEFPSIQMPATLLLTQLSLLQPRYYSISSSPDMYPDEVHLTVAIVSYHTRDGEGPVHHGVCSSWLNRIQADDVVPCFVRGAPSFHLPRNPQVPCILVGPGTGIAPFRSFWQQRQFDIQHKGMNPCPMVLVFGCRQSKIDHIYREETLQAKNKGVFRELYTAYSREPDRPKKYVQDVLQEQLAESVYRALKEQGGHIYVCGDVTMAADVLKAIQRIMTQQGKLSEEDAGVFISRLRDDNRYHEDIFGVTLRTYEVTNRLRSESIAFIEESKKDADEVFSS
rat Monoamine Oxidase, MAO-B, Central (MAOBC), Maob (gene 25750), sequence (P19643 whole entry, looked up): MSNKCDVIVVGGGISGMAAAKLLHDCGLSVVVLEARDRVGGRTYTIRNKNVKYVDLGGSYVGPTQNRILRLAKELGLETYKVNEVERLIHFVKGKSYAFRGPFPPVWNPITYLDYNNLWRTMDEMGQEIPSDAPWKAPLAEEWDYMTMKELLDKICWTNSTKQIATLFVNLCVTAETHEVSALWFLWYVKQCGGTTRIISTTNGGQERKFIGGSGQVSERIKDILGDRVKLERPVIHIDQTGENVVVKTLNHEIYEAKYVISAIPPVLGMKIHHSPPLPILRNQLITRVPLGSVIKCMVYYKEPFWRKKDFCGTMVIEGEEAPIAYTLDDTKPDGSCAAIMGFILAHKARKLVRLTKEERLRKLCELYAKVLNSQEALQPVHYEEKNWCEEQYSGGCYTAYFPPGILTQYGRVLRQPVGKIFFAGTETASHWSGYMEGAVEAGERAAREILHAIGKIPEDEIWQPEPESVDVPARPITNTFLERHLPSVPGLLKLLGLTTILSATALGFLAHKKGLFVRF
rabbit Imidazoline 2 Central (I2C), CKB (gene 100009085), sequence (P00567 whole entry, looked up): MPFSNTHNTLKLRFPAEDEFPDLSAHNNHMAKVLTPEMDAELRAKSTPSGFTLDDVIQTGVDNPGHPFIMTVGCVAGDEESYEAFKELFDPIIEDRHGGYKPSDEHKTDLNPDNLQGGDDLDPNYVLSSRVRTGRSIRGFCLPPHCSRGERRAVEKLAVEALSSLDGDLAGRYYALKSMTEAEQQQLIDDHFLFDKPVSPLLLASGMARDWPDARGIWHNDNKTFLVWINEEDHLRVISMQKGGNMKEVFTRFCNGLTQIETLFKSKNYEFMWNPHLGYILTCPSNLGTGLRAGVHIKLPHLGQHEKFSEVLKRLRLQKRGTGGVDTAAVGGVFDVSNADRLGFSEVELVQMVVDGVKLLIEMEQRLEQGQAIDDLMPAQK
human Tyrosine Protein Kinase Receptor Tie-2 (Tie2), TEK (gene 7010), sequence (Q02763 whole entry, looked up): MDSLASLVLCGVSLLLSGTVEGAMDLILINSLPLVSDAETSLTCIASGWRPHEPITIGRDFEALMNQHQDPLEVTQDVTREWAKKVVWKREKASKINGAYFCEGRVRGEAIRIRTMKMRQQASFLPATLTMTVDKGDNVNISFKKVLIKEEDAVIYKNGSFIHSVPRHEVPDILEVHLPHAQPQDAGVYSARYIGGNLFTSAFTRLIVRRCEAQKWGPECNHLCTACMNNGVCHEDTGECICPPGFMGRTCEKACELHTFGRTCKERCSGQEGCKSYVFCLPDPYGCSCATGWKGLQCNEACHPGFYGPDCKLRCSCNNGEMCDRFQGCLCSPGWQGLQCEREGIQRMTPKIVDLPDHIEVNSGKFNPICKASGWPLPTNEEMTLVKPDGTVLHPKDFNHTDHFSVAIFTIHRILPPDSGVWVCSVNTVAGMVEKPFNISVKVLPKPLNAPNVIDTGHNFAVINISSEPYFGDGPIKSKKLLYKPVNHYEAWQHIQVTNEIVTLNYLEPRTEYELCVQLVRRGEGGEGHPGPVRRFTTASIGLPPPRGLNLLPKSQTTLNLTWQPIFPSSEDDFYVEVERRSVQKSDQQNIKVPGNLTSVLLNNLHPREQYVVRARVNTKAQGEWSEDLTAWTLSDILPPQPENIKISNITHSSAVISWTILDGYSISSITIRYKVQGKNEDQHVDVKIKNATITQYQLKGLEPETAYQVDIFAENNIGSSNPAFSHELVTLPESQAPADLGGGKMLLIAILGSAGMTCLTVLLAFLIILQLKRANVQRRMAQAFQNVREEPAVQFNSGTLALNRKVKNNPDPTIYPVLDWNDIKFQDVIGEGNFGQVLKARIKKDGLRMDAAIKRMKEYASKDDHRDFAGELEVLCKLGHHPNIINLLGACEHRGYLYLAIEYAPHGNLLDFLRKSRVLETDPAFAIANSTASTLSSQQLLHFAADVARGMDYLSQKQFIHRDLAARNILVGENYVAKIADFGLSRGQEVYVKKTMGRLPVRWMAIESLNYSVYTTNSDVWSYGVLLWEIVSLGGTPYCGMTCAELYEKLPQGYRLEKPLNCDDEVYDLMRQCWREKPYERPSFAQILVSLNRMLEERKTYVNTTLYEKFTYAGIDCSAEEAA
rat Acetylcholinesterase (AChE), Ache (gene 83817), sequence (P37136 whole entry, looked up): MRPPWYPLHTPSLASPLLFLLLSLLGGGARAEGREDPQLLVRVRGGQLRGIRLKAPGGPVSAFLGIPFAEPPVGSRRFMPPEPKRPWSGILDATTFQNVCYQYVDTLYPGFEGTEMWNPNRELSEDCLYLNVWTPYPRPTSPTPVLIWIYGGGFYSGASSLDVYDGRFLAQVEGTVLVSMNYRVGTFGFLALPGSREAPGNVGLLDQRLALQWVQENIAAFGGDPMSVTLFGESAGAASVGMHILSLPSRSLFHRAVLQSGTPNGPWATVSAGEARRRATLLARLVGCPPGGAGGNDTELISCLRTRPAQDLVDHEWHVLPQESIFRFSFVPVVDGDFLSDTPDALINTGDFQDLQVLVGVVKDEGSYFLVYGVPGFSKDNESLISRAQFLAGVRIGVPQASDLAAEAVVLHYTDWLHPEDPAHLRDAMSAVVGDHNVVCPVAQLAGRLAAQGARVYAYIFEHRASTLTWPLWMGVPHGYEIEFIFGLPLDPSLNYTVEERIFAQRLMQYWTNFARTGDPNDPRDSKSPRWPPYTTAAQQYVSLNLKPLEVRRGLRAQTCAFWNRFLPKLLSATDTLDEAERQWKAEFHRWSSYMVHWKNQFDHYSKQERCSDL
human Serotonin, 5-Hydroxytryptamine Receptor 5A (5HT5A), HTR5A (gene 3361), sequence (P47898 whole entry, looked up): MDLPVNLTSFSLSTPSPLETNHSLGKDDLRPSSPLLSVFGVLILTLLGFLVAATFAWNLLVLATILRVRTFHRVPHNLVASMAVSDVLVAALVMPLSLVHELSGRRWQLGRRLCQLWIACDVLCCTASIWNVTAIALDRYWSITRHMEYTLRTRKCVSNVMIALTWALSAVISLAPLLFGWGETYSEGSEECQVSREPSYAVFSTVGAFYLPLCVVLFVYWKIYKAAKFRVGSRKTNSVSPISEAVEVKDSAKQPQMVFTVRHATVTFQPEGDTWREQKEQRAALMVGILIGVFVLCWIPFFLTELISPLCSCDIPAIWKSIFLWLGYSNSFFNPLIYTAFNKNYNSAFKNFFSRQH

As a reminder, the AC50 is the concentration giving half of the maximal activity seen. With `Cc1ccc(O)cc1C`, the call in assay [1] was inactive. Moreover, the half-maximal activity concentration (AC50) in assay [2] was 47 µM (active).

Turning to `CCOP(=S)(S)OCC`, in assay [3], the compound was called inactive.

Take `c1ccc2c(c1)Nc1ccccc1S2`: the AC50 in assay [4] was 9.71 µM (active).

Consider `Cc1ccc(N)cc1N`, for which the compound was classed as inactive in assay [5] and in assay [7]. Moreover, the AC50 in assay [6] was 6.59 µM (active).

Consider `Nc1cc2c3c(c1)C(c1ccccc1)=N[C@@H](NC(=O)c1cccnc1)C(=O)N3CC2`, for which the outcome in [8] was inactive. The AC50 in [3] is 15.1 µM (active).

In the case of `O=c1ssc(Cl)c1Cl`, the compound was called inactive in [9], in assay [10] and in [3].

On to `Oc1ccc(I)cc1`, for which the concentration at half-maximal activity (AC50) in [4] is 19.9 µM (active).

`CCC(C)(C)c1ccc(O)cc1`: the AC50 in [11] is 25 µM (active). Besides, the compound was classed as inactive in assay [12].

For the compound `CCCCN(CCCC)SN(C)C(=O)Oc1cccc2c1OC(C)(C)C2`, the outcome in assay [10] and in assay [13] was inactive. Further, the half-maximal activity concentration (AC50) in assay [8] is 1.13 µM (active).

As for `c1ccc(OP(Oc2ccccc2)Oc2ccccc2)cc1`, the compound was classed as inactive in [14].

`[N-]=[N+]=[N-]`: the compound was called inactive in assay [6] and in [2].

As to `Nc1ccc([N+](=O)[O-])cc1Cl`, the AC50 in assay [4] is 15.1 µM (active).

With `O=P1(N(CCCl)CCCl)NCCCO1` (stereo not drawn), the result in [9] was inactive.

As for `Nc1ccc(Cl)cc1`, in [3], the result was inactive.

In the case of `O=c1[nH]c2ccccc2c(=O)o1`, the AC50 in assay [3] is 4.96 µM (active).

As for `ClC(Cl)(Cl)c1ccccc1`, the result in assay [6] and in assay [2] was inactive.

In the case of `CC(Cc1ccc(OCC(=O)O)cc1)NCC(O)c1csc(C(F)(F)F)n1` (stereo not drawn), the compound was called inactive in [15].

Regarding `CCN(CC)c1ccccc1`, in assay [16], the result was inactive.

With `CCCCCCCc1ccc(O)cc1`, in assay [2], the AC50 was 25 µM (active).

As to `Nc1ccc2ccccc2c1`, the AC50 in assay [5] is 13.7 µM (active); in assay [14], 7.93 µM (active); in [4] it was 19.4 µM (active).
